# Screening data (PubChem BioAssay)
# HPGD block: inhibitors of human 15-hydroxyprostaglandin dehydrogenase (HPGD) | P15428 | purified HPGD, NADH fluorescence kinetic, PGE2 substrate | Potency, µM, for the others: at the highest dose activity change, negative = inhibition, hits mostly inhibitors | actives 4.3% (n = 150,000) | AID 894; active means well fitted inhibition curve with a large enough effect, not every such curve was filed as active; inconclusive means small, poorly fitted or top-dose-only effect, or another doubt; inactive means no such curve, though single readings can be large or run the other way
#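 20 nM HPGD preincubated 15 min at room temperature with compound in 50 mM Tris-HCl pH 8, 0.01% Tween 20. Started with 1 mM NAD+ and 30 uM prostaglandin E2; NADH fluorescence (360/450 nm) read 5 times over 30-s intervals, last minus first.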
# Tau fluor cs: counter-screen for tau fibril formation inhibitors; tau K18 P301L Alexa594 fluorescence, heparin fibrillization; Potency, µM (doses to about 57.7 µM), inactives show at the top dose activity change, negative = decrease; actives 0.93% (n = 280,000); further: nearly all actives have a fitted effect of over 55% in size
#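 Human K18 P301L tau (15 uM unlabeled plus 0.24 uM Alexa 594-labeled, final) in 100 mM sodium acetate pH 7 was mixed with compound and 20 uM heparin and incubated 6 hr at 37 C.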
# ALDH1A1 block: ALDH1A1 (human) enzyme inhibition; P00352; Potency, µM (top dose mostly 75.3 µM), inactives show at the top dose activity, negative = inhibition, actives largely listed as inhibitors; Purified ALDH1A1, NADH fluorescence, propionaldehyde substrate; actives 7.3% (n = 220,000); active means well fitted inhibition curve with a large enough effect, not every such curve was filed as active; inconclusive means small, poorly fitted or top-dose-only effect, or another doubt; inactive means no such curve, though single readings can be large or run the other way;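 further: plate controls were no enzyme wells and a reference inhibitor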
# Target sequence (P00352 whole entry, looked up): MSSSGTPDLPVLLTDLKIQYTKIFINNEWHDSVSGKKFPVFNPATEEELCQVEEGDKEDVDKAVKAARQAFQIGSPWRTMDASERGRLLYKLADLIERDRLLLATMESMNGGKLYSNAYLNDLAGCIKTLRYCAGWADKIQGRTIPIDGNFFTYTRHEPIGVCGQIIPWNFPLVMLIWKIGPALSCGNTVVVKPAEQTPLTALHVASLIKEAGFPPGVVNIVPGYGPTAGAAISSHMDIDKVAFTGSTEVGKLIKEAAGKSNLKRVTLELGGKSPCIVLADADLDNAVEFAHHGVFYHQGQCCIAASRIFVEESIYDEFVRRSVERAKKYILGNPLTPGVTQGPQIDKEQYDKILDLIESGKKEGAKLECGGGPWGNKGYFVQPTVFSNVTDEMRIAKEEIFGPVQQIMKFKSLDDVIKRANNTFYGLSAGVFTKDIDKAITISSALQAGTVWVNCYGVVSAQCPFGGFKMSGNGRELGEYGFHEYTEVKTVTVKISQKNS
# Tau ThT inhib: tau fibrillization inhibition (ThT binding); P10636; recombinant tau K18 P301L (four-repeat tau fragment), heparin-induced fibrillization, ThT fluorescence; Potency, µM (highest dose often 57.4 µM), for the others: at the top dose activity, negative = inhibition, hits mostly inhibitors; actives 2.1% (n = 270,000); AID 1460; further: nearly all actives have a fitted effect of over 55% in size
#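 Recombinant human tau K18 fragment […] carrying P301L, 15 uM unlabeled plus 0.24 uM Alexa 594-labeled, was fibrillized with 20 uM heparin in 100 mM sodium acetate pH 7 for 6 hr at 37 C; 30 uM ThT fluorescence read after 1 hr.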
# Tau FP inhib: inhibitors of human tau fibril formation. P10636. K18 P301L tau heparin fibrillization, Alexa594 FP, 6 h. Potency, µM (titrated, usually from 57.7 µM), without a hit: at the highest dose activity, negative = inhibition, usual class: inhibitors. AID 1468. actives 0.39% (n = 280,000); further: nearly all actives have a fitted effect of over 55% in size
#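 Human tau K18 […] P301L fragment, 15 uM unlabeled plus 0.24 uM Alexa 594-labeled tau (final), with compound and 20 uM heparin in 100 mM sodium acetate pH 7; 6 hr at 37 C, then Alexa 594 FP read.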
# NPSR antag: antagonists of human neuropeptide S receptor cAMP signaling. actives 1% (n = 220,000). Q6W5P4. AID 1461. Potency, µM (top dose mostly 38.3 µM), inactives show at the highest dose activity change, negative = inhibition, hits mostly inhibitors. CHO-NPSR cells, cAMP TR-FRET, antagonist mode; further: nearly all actives have a fitted effect of over 50% in size
# * marks the source's active call; other numbers are inactive results; ? = inconclusive; / = not tested or not shown; ! = not active in a repeat; [ ] = remark or other dose. In the library only some 9.5% were active in any assay of this set; here they are far more common. Unless noted, the call rests on the fitted dose curve; in most records, active means well fitted curve in the direction sought with a large enough effect; inconclusive means small, poorly fitted or top-dose-only effect, or another doubt; inactive means no such curve, though single readings can be large; an effect the other way counts as inactive or inconclusive. Unless noted, on the % scale 0 is the no-effect control and ±100 the full control effect; potency means the concentration at half of the fitted maximal effect.
SMILES,HPGD block,Tau fluor cs,ALDH1A1 block,Tau ThT inhib,Tau FP inhib,NPSR antag
Cc1ccc(CNC(=O)CCC2CCCN(C(=O)c3ccc4c(c3)OCO4)C2)o1 (stereo not given),/,-0.4%,15.8µM*,?,-7.5%,2.8%
CCN(/N=C/c1ccc(Cl)cc1)c1cc(=O)n(C)c(=O)[nH]1,28.2µM*,0.1%,?,4.1%,-0.4%,20.9%
Cc1ccc(C(=O)N/N=C/c2cc(C)n(-c3ccc(Br)cc3)c2C)cc1[N+](=O)[O-],?,-10.3%,10µM*,-1.0%,3.6%,-6.1%[46.1 µM]
Nc1c(NCc2ccccc2)c2ccccc2oc1=O,?,-19.4%,22.4µM*,-15.6%,0.2%,-20.1%[46.1 µM]
COc1ccc2[nH]c(=O)c(CNc3ccccc3)cc2c1,/,-6.2%,5.0%,-9.4%,?,-12.8%[46.1 µM]
COc1cc(-c2nnc(SCC(=O)N3CCCc4ccccc43)o2)cc(OC)c1OC,/,-9.5%,/,?,?,/
COc1cc(/C=N/NS(=O)(=O)c2ccc(C)cc2)ccc1OCc1ccc(C(=O)O)cc1,/,-27.4%,?,?,-12.4%,10.4%
CC(C)C[C@@H](CC(=O)N[C@H](CC(=O)N[C@@H]1CCCC[C@H]1C(=O)N[C@H](CC(=O)N[C@@H](CCC(=O)O)CC(=O)O)Cc1ccccc1)C(C)C)NC(=O)[C@@H]1CNCC[C@H]1N,-2.7%,-13.8%,-13.7%,-10.6%,-1.7%,/
COc1ccc(OC)c(S(=O)(=O)N2CCC(c3ccncc3)CC2)c1,/,10.7%,/,10.5%,-5.6%,/
CC(C)CO/N=C1/C[C@@H](O)[C@@H](O)[C@@H]2[C@@H]3C(=O)N([C@@H](C)c4ccccc4)C(=O)[C@H]3CC[C@H]12,/,-5.3%[11.6 µM],1.9%[13.5 µM],-1.5%[11.5 µM],?,/
O=C(Nc1nccs1)C1CCN(S(=O)(=O)c2c(Cl)cccc2Cl)CC1,-1.0%,-12.6%,-3.1%,2.2%,9.0%,2.0%[46.1 µM]
Oc1c(N=NC(=S)Nc2ccccc2F)c2ccccc2n1Cc1ccccc1,/,?,20µM*,?,0.7%,-18.2%
COc1ccccc1OCCNC(=O)c1cccs1,15.8µM*,-1.6%,13.9%,-3.0%,-1.8%,9.4%[46.1 µM]
Cc1noc(C)c1-c1ccc2ncnc(Nc3ccc(F)cc3)c2c1,/,/,-14.7%,/,/,/
CCOc1ccc(-n2c(CCc3ccccc3)n[nH]c2=S)cc1,/,-8.9%,0.4%,-11.8%,2.7%,?
CC1(C)CC(=O)C2=C(C1)OC1=C(C(=O)CC(C)(C)C1)C2c1ccccc1,-3.1%,-10.9%,6.1%,-6.4%,8.1%,-10.0%[46.1 µM]
FC(F)(F)c1cccc(NC(=S)NCC2COc3ccccc3O2)c1 (stereo not given),?,?,-1.1%,-11.7%,25.1µM*,-14.6%
COC(=O)c1coc(-c2ccc(C)cc2)c1C(=O)OC,-23.2%,-7.1%,22.4µM*,-22.2%,-7.5%,-27.1%[46.1 µM]
Cc1ccccc1-c1noc(-c2ccc(NCC3CCCO3)c([N+](=O)[O-])c2)n1 (stereo not given),/,-5.2%,/,-6.3%,-5.0%,/
Cn1c(CNC(=O)c2ccccc2)nnc1SCC(=O)Nc1nccs1,/,6.4%,4.6%,-0.4%,-2.5%,9.7%
S=C(Nc1ccc(Cl)cc1)Nc1cccc2cnccc12,?,?,17.8µM*,25.1µM*,?,-3.6%
COC(=O)C(N)CS (stereo not given),25.1µM*,-25.5%,?,17.8µM*,?,/
COC(=O)CCC(=O)OC1(C)C(=O)C2=CN(CCN3CCOCC3)C(c3ccc(OC)cc3)=CC2=C(Br)C1=O (stereo not given),-16.0%,-1.6%[11.6 µM],?,7.08µM*!,?,-14.0%
CCOC(=O)c1sc(=S)n(C)c1NC(=O)c1ccc(OC)cc1,/,-19.7%,/,?,?,-3.2%
C[N+]1(Cc2ccccc2)CCC(C(=O)OCC2CCCC2)CC1 (stereo not given),/,4.7%,2.4%,4.6%,-1.6%,/
Cc1nn(-c2ccccc2)c(C)c1NC(=O)Cc1cccs1,15.8µM*,-6.6%,-4.1%,-11.4%,7.0%,2.9%
